Assay type in all cases: functional
The target of assay [1] is Solute carrier family 2, facilitated glucose transporter member 1 (Homo sapiens) (UniProt P11166). The experiment in a line: ST_JUDE_LEISH: Cytotoxicity at 2uM final concentration against transgenic Leishmania Mexicana promastigotes LmGLUT1 that are glucose transport deficient and complemented with the human glucose transporter GLUT1. Activity is measured by DNA content using SYBR green in vitro.

The target in assay [2] is Hexose transporter 1 (Plasmodium falciparum) (UniProt O97467). The experiment in a line: ST_JUDE_LEISH: Cytotoxicity at 2uM final concentration against transgenic Leishmania Mexicana promastigotes LmPfHT that are glucose transport deficient and complemented with the Plasmodium falciparum hexose transporter. Activity is measured by DNA content using SYBR green in vitro.

Assay [3] has as its target Glucose transporter (Leishmania mexicana) (UniProt O61059). The experiment in a line: ST_JUDE_LEISH: Cytotoxicity at 2uM final concentration against transgenic Leishmania Mexicana promastigotes LmGT2 that are glucose transport deficient and complemented with the L. Mexicana glucose transporter 2. Activity is measured by DNA content using SYBR green in vitro.

Several values for one entry are separate records, joined by “and”; a condition that tells them apart may be missing. Equal values may be shown once.

Sequence of Solute carrier family 2, facilitated glucose transporter member 1 (Homo sapiens) (P11166 whole entry): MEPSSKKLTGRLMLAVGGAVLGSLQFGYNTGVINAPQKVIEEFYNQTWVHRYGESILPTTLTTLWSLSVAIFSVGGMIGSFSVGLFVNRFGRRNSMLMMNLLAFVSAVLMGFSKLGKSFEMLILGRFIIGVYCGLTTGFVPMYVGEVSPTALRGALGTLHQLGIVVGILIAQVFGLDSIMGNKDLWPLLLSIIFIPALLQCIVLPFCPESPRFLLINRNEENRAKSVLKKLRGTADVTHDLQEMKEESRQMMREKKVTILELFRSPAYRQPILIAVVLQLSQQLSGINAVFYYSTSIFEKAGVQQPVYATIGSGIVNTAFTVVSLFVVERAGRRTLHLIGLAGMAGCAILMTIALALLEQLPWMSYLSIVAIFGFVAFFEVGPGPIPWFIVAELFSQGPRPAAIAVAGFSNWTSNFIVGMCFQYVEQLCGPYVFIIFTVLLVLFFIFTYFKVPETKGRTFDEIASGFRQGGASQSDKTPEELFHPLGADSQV

Regarding `CN1CC=C(c2c[nH]c3ccc(OC(=O)c4ccccc4)cc23)C1`, the values for the inhibition in assay [1], in assay [2] and in assay [3] were 0.69%, 0.43% and 1%, respectively.
As for `O=C(/C=C/c1ccc([N+](=O)[O-])cc1)NC1CCC(CN2CCC(c3c[nH]c4ccccc34)CC2)CC1` (stereo not given), the inhibition is 2.8% and -1.4% in assay [1]; 1.89% and -2.18% in assay [2]; 0.45% in assay [3].
Regarding `CCCc1c(C(=O)NC2CCC(CN3CCC(c4c[nH]c5ccccc45)CC3)CC2)cnn1-c1ccc(Cl)cc1` (stereo not given), the results for the inhibition in assay [1], in assay [2] and in assay [3] were -0.47%, -1.46% and -1.49%, respectively.
The corresponding values for `O=C(NCc1ccc(S(=O)(=O)N2CCC(CN3CCC(c4c[nH]c5ccccc45)CC3)CC2)s1)c1ccccc1` are 3.85%, 3.63% and 3.02%.
Taken in the same sequence, the figures for `CCCC(=O)c1c(O)c2ccccc2oc1=O` were 6.46%, 7.19% and 5.83%.
The corresponding values for `CC(=O)N(Cc1ccc(-c2ccc(CNCCc3ccccc3)cc2)cc1)C1CCN(Cc2ccccc2)CC1` are 1.67%, 1.69% and 1.11%.
Regarding `O=C(/C=C/c1cc(F)cc(C(F)(F)F)c1)N1CCC(CN2CCC(c3c[nH]c4ccccc34)CC2)CC1`, the results for the inhibition in assay [1], in assay [2] and in assay [3] were 0.47%, 1.39% and 2.96%, respectively.
As to `CC[C@H]1CN2CC[C@H]1C[C@H]2[C@H](O)c1cc(-c2cccc(Cl)c2)nc2ccc(OC)cc12`, the inhibition was found to be 9.7% in assay [1], 9.03% in assay [2] and 10.7% in assay [3].
The corresponding values for `CC(=O)Nc1ccc(OCCN(CC(C)(C)C)c2ccc(C#N)c(C(F)(F)F)c2)c(Cl)c1` are 4.2%, 5.82% and 3.22%.
The corresponding values for `COc1ccc(C=CC(=O)N2CCC(CN3CCC(c4c[nH]c5ccccc45)CC3)CC2)cc1OC` are 1.11%, 0.91% and -0.06%.
Taken in the same sequence, the figures for `CC(C)CNCc1ccc(-c2cccc(CN(C(=O)Nc3ccccc3)C3CCN(Cc4ccccc4)CC3)c2)cc1` were 0.61%, -0.02% and -1.04%.
As for `COc1cc(NCCCNC(=O)c2cn(Cc3ccccc3)c3ccccc23)nc2ccccc12`, the inhibition in assay [1] is -0.26%; in assay [2], -0.48%; in assay [3], -1.02%.
Taken in the same sequence, the figures for `CC[C@H]1CN2CC[C@@H]1C[C@H]2[C@H](O)c1cc(N2CCC(O)CC2)nc2ccc(OC)cc12` were -1.16%, -0.97% and -0.9%.
The corresponding values for `CN1CCC(N(C)c2nccc(N3CCN(Cc4cncn4Cc4ccccc4)CC3)n2)CC1` are 12.8%, 12.8% and 10.8%.
As to `C#CCN1CCC2=C(C1)c1c(O)cc(C(C)C(C)CCc3ccc(F)cc3)cc1OC2(C)C` (stereo not given), the inhibition in assay [1] was 0.45%; in assay [2] it was -1.07%; in assay [3], -1.42%.
Taken in the same sequence, the figures for `CC(Cc1ccc(OCc2ccccc2)cc1)NCC(O)c1cccc(Cl)c1` (stereo not given) were 5.48%, 3.61% and 4.23%.
The corresponding values for `CC[C@H]1CN2CC[C@@H]1C[C@H]2[C@H](O)c1cc(-c2ccccc2)nc2ccc(O)cc12` are 5.97%, 5.53% and 2.83%.
Consider `Cc1ccc(/C=C/C(=O)NC2CCC(CN3CCC(c4c[nH]c5ccccc45)CC3)CC2)cc1` (stereo not given), for which the inhibition in assay [1] was 0.19% and 4.55%; in assay [2] it was 1.12% and 3.15%; in assay [3], 2.44% and 0.47%.
As to `CC[C@H]1C[N+]2([O-])CC[C@@H]1C[C@H]2[C@H](O)c1cc(-c2ccccc2)nc2ccc(OC)cc12`, the inhibition in assay [1] turned out to be 5.08%; in assay [2], 2.87%; in assay [3], 4.7%.
Consider `COc1ccccc1CC(C)NCC(O)c1cccc(Cl)c1` (stereo not given), for which the inhibition in assay [1] is -0.34%; in assay [2], 4.23%; in assay [3], 1.87%.
The corresponding values for `COc1ccc(C[C@H]2NC[C@H](O)[C@H]2OC(C)=O)cc1` are 105%, 103% and 92.1%.
Taken in the same sequence, the figures for `CCCCCc1cc(O)c2c(c1)OC(C)(C)CC2C1=CCN(Cc2ccccc2)CC1` (stereo not given) were 2.07%, 2.23% and 2.74%.
Taken in the same sequence, the figures for `CC1(CCCCN2CC=C(c3c[nH]c4ccccc34)CC2)C(=O)Nc2ccccc21` (stereo not given) were 0.6%, -0.08% and 2.1%.
As to `COC(C(=O)OCCC1CCCN1C)(c1ccccc1)C1CCCCC1` (stereo not given), the inhibition turned out to be 11.6% in assay [1], 10.5% in assay [2] and 10.5% in assay [3].
Regarding `COc1cccc(CCNC(C)Cc2ccc(OCCCCOc3ccccc3)cc2)c1` (stereo not given), the inhibition worked out at 95% in assay [1], 96.3% in assay [2] and 101% in assay [3].
Taken in the same sequence, the figures for `O=S(=O)(NC1CCC(CN2CCC(c3c[nH]c4ccccc34)CC2)CC1)c1ccc(Cl)c(Cl)c1` (stereo not given) were -2.62%, -1.92% and -2.55%.
Taken in the same sequence, the figures for `O=C(NC1CCC(CN2CCC(c3c[nH]c4ccccc34)CC2)CC1)c1cc(-c2ccccc2Cl)n(-c2cccc(Cl)c2)n1` (stereo not given) were 3.93%, 2.86% and 1.71%.
Taken in the same sequence, the figures for `CC[C@H]1CN2CC[C@@H]1C[C@H]2[C@H](O)c1cc(N2CCC(C(N)=O)CC2)nc2ccc(OC)cc12` were 8.84%, 7.92% and 8.43%.
For `CC[C@H]1CN2CC[C@H]1C[C@H]2[C@H](O)c1cc(-c2ccc(Cl)c(Cl)c2)nc2ccc(OC)cc12`, the inhibition came to 12.6% in assay [1], 9.65% in assay [2] and 9.4% in assay [3].
The corresponding values for `Cc1nc(N)nc(N)c1-c1cccc(Cl)c1` are 3.73%, 4.7% and 1.38%.
The corresponding values for `O=[N+]([O-])c1ccc(Oc2c(Cl)cc(S(=O)(=O)NC3CCC(CN4CCC(c5c[nH]c6ccccc56)CC4)CC3)cc2Cl)c(Cl)c1` (stereo not given) are 2.41%, 0.39% and -1.14%.
Taken in the same sequence, the figures for `O=P(O)(O)Oc1c(Br)cc(Br)cc1-c1cc(Br)cc(Br)c1O` were 0.02%, 1.27% and 0.55%.
`CN(C)CCc1c[nH]c2ccc(C(=O)Nc3ccc(-c4ccncc4)cc3)cc12`: the results for the inhibition in assay [1], in assay [2] and in assay [3] were 0.58%, 0.83% and 0.61%, respectively.
Consider `CS(=O)(=O)Nc1ccc2[nH]cc(C3CC4CCC(C3)N4CC3CCC(NC(=O)/C=C/c4ccc(Cl)c(Cl)c4)CC3)c2c1` (stereo not given), for which the inhibition in assay [1] was 5.91%; in assay [2], 5.37%; in assay [3], 5.09%.
The corresponding values for `COc1ccccc1CNCC(O)c1cc(C(F)(F)F)ccc1C(F)(F)F` (stereo not given) are 0.84%, 0.58% and 1.6%.

A word on the inhibition: it is the change of the read-out against control, counted positive when it falls.

(Values after ChEMBL document CHEMBL3433997, “St. Jude Leishmania screening dataset” (2016).)
